Screening data: PubChem BioAssay, Broad Institute
Pf Dd2 inh: inhibitors of Plasmodium falciparum Dd2 growth; activity change, % at 10 µM; 94,000 tested, 2.3% active; P. falciparum Dd2 growth, SYBR Green, 72 h; stronger effect = lower value; in the data active = activity change below about -80%; inconclusive = no clear call, values can overlap the other calls
T cruzi growth-1: T. cruzi proliferation inhibition; T. cruzi beta-gal in NIH3T3, GalScreen luminescence, 90 h; inhibition, % at 8.34 µM; 77,000 tested, 5.9% active; AID 624255;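 active = mean inhibition above about 93%, with at least 55% of replicates each passing it, limit read from the data, passing the limit was not always enough; inconclusive = only one of those two conditions holds; inactive = neither condition holds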
C diff growth: blocks growth of Clostridium difficile. Clostridium difficile clinical isolate growth, OD600, 24 h; stronger effect = lower value. growth activity, negative = inhibition, % at 16 µg/mL (by protocol). 86,000 tested, 0.25% active. AID 1259249;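 active = mean growth activity at or below -80% and every replicate also at or below -80%; inconclusive = mean at or below -80% but some replicate above -80%; inactive = mean growth activity above -80%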;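 also: 0% = DMSO wells and -100% = levofloxacin 16 µg/mL wells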
T cruzi growth-2: Trypanosoma cruzi proliferation inhibition. shares compounds with T cruzi growth-1. T. cruzi beta-gal in NIH3T3, GalScreen luminescence, 90 h. inhibition, % at 8.35 µM. 5,600 tested, 72% active. AID 651739;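 active = mean replicate inhibition above about 95% and at least 55% of replicates individually reaching it, limit read from the data; inconclusive = only one of the two criteria is met; inactive = neither criterion is met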
T cruzi growth-3: blocks T. cruzi growth in NIH3T3 host cells; T. cruzi beta-gal in NIH3T3, GalScreen luminescence, 90 h; 5,600 tested, 21% active; AID 651740; shares compounds with T cruzi growth-1; inhibition, % at 2.09 µM;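 active = mean inhibition above about 95%, with at least 55% of replicates also reaching it, limit read from the data; inconclusive = meets just one of the two conditions; inactive = meets neither condition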;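 also: plate controls were neutral control median for no effect and positive control median for full effect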
NIH3T3 tox: NIH/3T3 (mouse) viability loss; 5,600 tested, 14% active; shares compounds with T cruzi growth-1; NIH/3T3 viability, CellTiter-Glo ATP luminescence, 90 h; cytotoxicity (signal decrease), % at 8.35 µM;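 active = mean signal decrease across replicates above about 35% based on untreated-well scatter, with enough replicates individually passing, limit read from the data; inconclusive = no rule stated though some were filed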;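 also: 0% = median of neutral control wells and 100% = median of positive control wells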
NIH3T3 tox 2: NIH/3T3 (mouse) viability loss; shares compounds with T cruzi growth-1; NIH/3T3 viability, CellTiter-Glo ATP luminescence, 90 h; inhibition, % at 24.9 µM; 5,600 tested, 56% active; AID 651744;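 active = mean loss of cell viability signal at or above a set limit, and enough replicates individually reaching it; inconclusive = meets only the mean limit or only the replicate share; inactive = meets neither condition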;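 also: 0% = median of neutral control wells and 100% = median of positive control wells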
The depositor's hits bear a star; ? = inconclusive; nt = not tested or not shown. Only some compounds are listed: those with a hit (about 6.7% of all), similar ones and a draw of the others.

SMILES	Pf Dd2 inh	T cruzi growth-1	C diff growth	T cruzi growth-2	T cruzi growth-3	NIH3T3 tox	NIH3T3 tox 2
COc1ccc2[nH]c3c(c2c1)CCN1C(=O)CC[C@H]31	nt	nt	1	nt	nt	nt	nt
O=C(Nc1ccc2c(c1)OCO2)N[C@@H]1CC[C@@H](CCNC(=O)C2CCCC2)O[C@@H]1CO	-11	nt	0	nt	nt	nt	nt
O=C(C[C@@H]1C=C[C@@H](NC(=O)Nc2ccc3c(c2)OCO3)[C@@H](CO)O1)NCc1ccc(Cl)cc1	15	6	nt	nt	nt	nt	nt
CCC(=O)N1C[C@H](O)COC[C@H]2O[C@@H](CC(=O)NC)CC[C@@H]21	19	-19	0	nt	nt	nt	nt
C[C@@H]1CN([C@H](C)CO)C(=O)c2cc(NC(=O)NC3CCCCC3)ccc2O[C@@H](C)CCCCO[C@H]1CN(C)Cc1ccccc1	-65	-6	-7	nt	nt	nt	nt
CN(C)C(=O)c1cccc(-c2ccccc2[C@@H]2[C@@H](C#N)N(C(=O)C3CCCCC3)[C@H]2CO)c1	-10	nt	2	nt	nt	nt	nt
COc1cccc(NC(=O)Nc2ccc3c(c2)C(=O)N(C)[C@@H]2CC[C@H](CC(=O)NCCc4ccccc4)O[C@@H]2CO3)c1	nt	27	-8	nt	nt	nt	nt
COc1ccc(S(=O)(=O)N(C)C[C@H]2OCCCC[C@@H](C)Oc3ccc(NC(=O)Nc4ccc5c(c4)OCO5)cc3C(=O)N([C@H](C)CO)C[C@@H]2C)cc1	-66	50	1	nt	nt	nt	nt
C[C@@H]1CCCCO[C@H](CN(C)C(=O)Nc2ccc3c(c2)OCO3)[C@@H](C)CN([C@@H](C)CO)C(=O)c2cc(NS(=O)(=O)c3cccs3)ccc2O1	-66	54	-4	nt	nt	nt	nt
CC(C)CC#Cc1ccc2c(c1)O[C@H](CN(C)C(=O)C1CC1)[C@@H](C)CN([C@H](C)CO)S2(=O)=O	-41	86	nt	nt	nt	nt	nt
CCC(=O)N1CCCCN2[C@H](CO)[C@@H](c3ccc(C#Cc4ccccc4F)cc3)[C@H]2C1	-23	112*	-9	102*	47	34	104*
CC(C)C#Cc1ccc2c(c1)O[C@@H](CN(C)Cc1ccccn1)[C@H](C)CN([C@@H](C)CO)S2(=O)=O	-66	?	27	108*	51	55*	95*
CC(C)NC(=O)Nc1cccc2c1O[C@H](CN(C)C(=O)Nc1cccc3ccccc13)[C@@H](C)CN([C@@H](C)CO)C2=O	-5	30	-8	nt	nt	nt	nt
COc1ccccc1-c1ccc([C@@H]2[C@@H](CO)N3CCCCN(C(=O)CN4CCOCC4)C[C@@H]23)cc1	-21	114*	9	39	-29	3	26*
O=C(c1ccc2c(c1)OCO2)N1CCCCN2[C@H](CO)[C@@H](c3ccc(-c4ccccc4)cc3)[C@H]2C1	0	102*	-1	86	55	28	68*
COCc1cn(CC[C@@H]2CC[C@H](NC(=O)Nc3ccc(OC)cc3)[C@@H](CO)O2)nn1	0	-37	1	nt	nt	nt	nt
O=C(C[C@@H]1CC[C@@H](NC(=O)Nc2ccc(C(F)(F)F)cc2)[C@@H](CO)O1)NCc1cc(F)cc(F)c1	-4	-1	nt	nt	nt	nt	nt
C[C@@H]1CN([C@@H](C)CO)S(=O)(=O)c2ccc(C#CCN(C)C)cc2O[C@H]1CN(C)Cc1cccnc1	-32	98*	-2	108*	103*	14	43*
CCNC(=O)[C@@H]1[C@@H](CO)[C@@H]2Cn3c(cccc3=O)[C@H]1N2C(=O)Nc1cc(F)ccc1F	-1	nt	1	nt	nt	nt	nt
N#Cc1ccc(-c2ccc3c(c2)[C@@H]2[C@@H](CCN2S(=O)(=O)c2ccccc2F)[C@H](CO)N3)cc1	24	36	-6	nt	nt	nt	nt
C[C@H]1CN([C@@H](C)CO)S(=O)(=O)c2ccc(C#Cc3ccccc3)cc2O[C@@H]1CN(C)S(=O)(=O)c1cn(C)cn1	-87*	?	-9	112*	54	41*	36*
CN(C)C(=O)c1ccc(-c2ccc([C@@H]3[C@@H](C#N)N(C(=O)C4CCOCC4)[C@H]3CO)cc2)cc1	25	98*	-12	78	21	-15	18
CN1c2ccc(-c3cccc(F)c3)cc2[C@H]2[C@H](CCN2C(=O)Cc2cccnc2)[C@@H]1CO	6	54	-3	nt	nt	nt	nt
COc1ccc(CN(C)C[C@@H]2OCCCC[C@@H](C)Oc3ccc(NS(=O)(=O)c4ccc(Cl)cc4)cc3C(=O)N([C@@H](C)CO)C[C@H]2C)cc1	-31	88	1	nt	nt	nt	nt
